PubChem BioAssay (NCI)
This is part of a sample that, as a whole, favours compounds with a hit. Of some 83,000 tested, about 20% had one in any assay.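 Testing used 96-well plates and a 48-hour single-concentration exposure. Example: -40 means 40% of the starting cells died.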 Unmarked numbers belong to inactive results. Calls of active or inactive are those of the source.

The molecules below were run on RPMI-8226 leukemia (assay: NCI-60 one-dose screen, 48 h (100 = growth as untreated, 0 = no growth, -100 = all killed)). Details: 10 µM unless noted.
Protocol: Growth inhibition of the RPMI-8226 human tumor cell line is measured as a screen for anti-cancer activity. Cells are grown in 96 well plates and exposed to the test compound for 48 hours. Compounds are tested at a single concentration, which is 10^-5 M for most compounds. The reported endpoint is percent growth (GI% or GIPRCNT), where numbers from 0 - 100% represent growth inhibition, and numbers from -100% - 0 represent cell death. For example, a value of 40 represents 60% growth inhibition. A value of 0 means no net growth occurred over the course of the experiment. A value of -40 indicates 40% of cells at the beginning of the experiment died by the end of the experiment. A value of -100 means all cells are dead at the end of the experiment.
NCI-60 Human Tumor Cell Lines Screen was performed using the standard one-dose NCI protocol, which is described in more detail at https://dtp.cancer.gov/discovery_development/nci-60/default.htm.
Compounds with GIPRCNT values below 10 were considered active. Activity score was based on GIPRCNT using the following formula: […]
Score is 0 for GIPRCNT values of 100 or above, 50 for GIPRCNT values of 0, and 100 for GIPRCNT values of -100.

Compound	growth
CCN(CC)CCNC(=O)c1ccc(-c2nc3ccc4[nH]ncc4c3c3c2CCCC3)cc1	52.1%
Cc1ccc(S(=O)(=O)n2cc(C3C(Cl)C(=O)N3c3ccc(N4CCOCC4=O)cc3)c3ccccc32)cc1 (stereo not given)	21.6%
CCOC(=O)n1cc(-c2nonc2-c2cn(C)c3ccccc23)c2ccccc21	38.9%
O=C(CN1C(=O)NC2NC(=O)NC21)N/N=C/c1ccc(Cl)cc1Cl (stereo not given)	104%
O=C(CBr)CN1C(=O)c2ccccc2C1=O	112%
CS(=O)(=O)Cc1cnc(C2OCCO2)s1	109%
O=C(Nc1nc(C(=O)N2CCN(C(c3ccccc3)c3ccccc3)CC2)cs1)c1ccc(NC2CCCCC2)c([N+](=O)[O-])c1	64.2%
CCN(CC)c1ccc(N2C(=O)/C(=C/c3cccs3)SC2=S)cc1	97%
CCOC(=O)c1c(NC(=O)CSc2n[nH]c3nc4ccccc4n23)sc(CC)c1C	107%
C=C1C(=O)O[C@H]2[C@H]1CC/C(CNC(=O)c1cc3ccccc3[nH]1)=C\CC[C@@]1(C)O[C@@H]21	-29% (active)
S=c1[nH]c2cc(Cl)ccc2o1	81.5%
COc1ccc2nc(Cl)c(/C=C/C(=O)c3ccc(NC(=O)CSc4nnc(-c5ccc(Cl)c(Cl)c5)n4-c4ccccc4)cc3)cc2c1	62%
Clc1nccc2c(-c3csc(-c4c[nH]c5ccccc45)n3)c[nH]c12	51.4%
CCOc1ccc(NC(=O)c2cc(OC)c(OC)c(OC)c2)cc1	27%
CN(Cc1cnc2nc(N)nc(N)c2n1)c1c(Cl)cc(C(=O)NC(CCC(=O)O)C(=O)O)cc1Cl (stereo not given)	45.3%
CC(O)c1ncc(/C=C2\SC(=S)N(Cc3ccccc3)C2=O)s1 (stereo not given)	52.3%
COc1ccc(C2=CN3CC=CCC3CC2=O)cc1 (stereo not given)	97.9%
OC(c1ccccc1)(c1ccccc1)c1ccccc1-c1ccccc1	82.9%
O=C(CCl)Nc1ccc2c(Nc3cc(O)ccc3Cl)ncnc2c1	-45.9% (active)
C=CCn1c(SCC(=O)Nc2ccc(C(=O)/C=C/c3cc(OC)c(OC)c(OC)c3)cc2)nnc1-c1cc(-c2ccc(OC)cc2)nc2ccccc12	55.5%

Compound	growth
Fc1ccc(COc2ccc(Nc3ncnc4sc5c(c34)CCCC5)cc2)cc1	79.4%
CCOC(=O)c1n[nH]n2c1nc(=O)c1cnn(C)c12	101%
O=c1oc2c(cnc3ccccc32)cc1-c1cccs1	103%
COc1ccc(-c2oc(=O)ccc2-c2cc(OC)c(OC)c(OC)c2)cc1O	14.6%
Cc1ccc(/C=C/C(=O)c2ccc(NC(=O)CSc3nc4c([nH]3)c(=O)n(C)c(=O)n4C)cc2)c(C)c1	52.6%
O=C1/C=C/[C@@H](O)[C@@H]2C[C@@H](O)C[C@H]2/C=C/CCC[C@H](CCOCc2ccccc2)O1	11.5%
COc1cc2c(c(OC)c1OC)C(=O)CC(c1cccc(NC(=O)c3ccccc3Br)c1)O2 (stereo not given)	58.2%
Cc1cccc(-n2c(C)nc3ccc(N4CCCNC4=O)cc3c2=O)c1	104%
N#Cc1nc(-c2ccc(F)cc2)oc1S(=O)(=O)N1CCN(c2ccc(F)cc2)CC1	46.5%
CN1C(=O)N(C)C2C1NC(=S)N2/N=C/C=C/c1ccccc1[N+](=O)[O-] (stereo not given)	2.85% (active)
COc1ccc(C2=Nc3c/c(=C\c4c(O)[nH]c5cc(Cl)ccc45)ccc3=N2)cc1	62.8%
O=C(CSc1nnc2sc(Nc3cccc(Cl)c3)nn12)c1ccc(F)cc1	94.9%
COc1cc(/C=C2\C(=O)N(c3c(Cl)cccc3Cl)c3ccccc32)cc(OC)c1OCCCCCCn1c2ccccc2c(=O)c2ccccc21	102%
Cc1nc2ccccc2c(/C=C/c2ccc(C(F)(F)F)cc2)c1C(=O)/C=C/c1ccccc1	-17.8% (active)
CCN1C(=O)N(CC)C2C1NN=c1s/c(=C\c3cc4ccccc4[nH]3)c(=O)n12 (stereo not given)	-32.1% (active)
O=C1/C(=C/c2cccc([N+](=O)[O-])c2)COc2ccc(O)cc21	-22.9% (active)
O=C1NC(=C(Cl)Cl)/C(=N/S(=O)(=O)N2CCCCC2)N1	-22.7% (active)
Oc1c(Cl)cc(Cl)c2ccc(Cn3cc(-c4cccc(C(F)(F)F)c4)nn3)nc12	8.24% (active)
CC1(C)CC[C@]2(C(=O)N3CCOCC3)CC[C@]3(C)C(=CC[C@@H]4[C@@]5(C)C/C(=C/c6ccncc6)C(=O)C(C)(C)[C@@H]5CC[C@]43C)[C@@H]2C1	-33.5% (active)
COc1ccc(OC)c(-c2cn3nc(-c4c[nH]c5ccc(Br)cc45)sc3n2)c1	79.3%
